# Several values for one entry are separate records, joined by “and”; a condition that tells them apart may be missing. Identical values can stand only once. Among all 410,000 compounds or so, about 18,000 (4.4%) were called active. Roughly 7% stayed inconclusive and do not appear here. Rule as the data show it: active = activity change below about -60%; inconclusive = no clear call, values can overlap the other calls; inactive = above about -39%. The sample as a whole holds a higher share of actives than the screen did. More than one record can exist for a structure, and the calls need not agree.
# Assay: qHTS Assay for inhibitors of the human cytomegalovirus (HCMV)
# Details: HFF cells, HCMV-luciferase reporter, 72 h; at 57.5 µM; stronger effect = lower value
# Outline: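 Screen run at 2 compound doses on HFFs infected with reporter HCMV, MOI 1 PFU/cell. Luciferase activity from cell lysates at 72 h post infection gave inhibition relative to buffer-only and Salinomycin wells.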
# % is scaled to controls: 0 for no effect and ±100 for the full control effect.
row,SMILES,"activity change, negative = inhibition"
1,Cc1ccc(-c2csc(NC3OC(=O)c4ccccc43)n2)cc1 (stereo not drawn),0% (active)
2,O=C(NCCc1csc(-c2ccc(C(F)(F)F)cc2)n1)C(=O)Nc1ccc(F)c(Cl)c1,-16.3% (inactive)
3,CCn1c(=O)cc(OCC(=O)Nc2cc(Cl)c(OC)cc2OC)c2ccccc21,0.565% (inactive)
4,CC1CCCCN1CCCNC(=O)Cn1ncc2c([nH]c3ccccc32)c1=O (stereo not drawn),25.9% (inactive) and 24.1% (inactive)
5,COc1ccc(N2CCN(S(=O)(=O)CCNC(=O)C34CC5CC(CC(C5)C3)C4)CC2)cc1,-36.2% (inactive)
6,Cc1ccc(/C=N/NC(=O)COc2ccccc2-c2ccccc2)cc1,-81.9% (active)
7,Cc1ccc2nc(-c3ccccc3)c(CC3CCCCC3)n2c1,43.3% (inactive)
8,CCOC(=O)C1CCN(c2ncnc3c2c(-c2ccccc2)cn3-c2ccc(C)cc2)CC1,-37.8% (inactive)
9,COc1cc2c(=O)c(S(=O)(=O)c3ccc(C(C)C)cc3)cn(Cc3ccccc3C)c2cc1OC,23.6% (inactive)
10,CCN1CCc2nc3sc(C(=O)Nc4ccccc4OC(F)(F)F)c(N)c3cc2C1,-25.3% (inactive)
11,CCOC(=O)c1ccc(-c2ccc(/C=C(\C#N)C(=O)Nc3ccc(C)cc3)o2)cc1,31.4% (inactive)
12,O=C(Nc1ccccc1)N1CCC(C(=O)N2CCN(Cc3ccccc3)CC2)CC1,0% (inactive)
13,CCCCCCCC(=O)NC(Nc1ccccc1OC)C(Cl)(Cl)Cl (stereo not drawn),-23.2% (inactive)
14,COCCn1c(CCC(=O)Nc2cc(C)ccc2C)nc2cccnc21,5.25% (inactive)
15,Cc1cccc(OCCSc2nc3ccccc3n2CC(=O)N2CCCCC2)c1C,0.117% (inactive)
16,CCOc1ccccc1NC(=O)Cn1c2ncccc2c(=O)n1-c1ccc(C)c(C)c1,-10.1% (inactive)
17,CC1CCc2sc(C(=O)N/N=C/C3CCCCC3)cc2C1 (stereo not drawn),13.4% (inactive)
18,CCC(C)Nc1oc(-c2ccc(COc3ccc(Cl)cc3)o2)nc1C#N (stereo not drawn),-28.6% (inactive)
19,CCOC(=O)Cn1c(CN(Cc2ccccc2)Cc2ccccc2)nc2c1c(=O)[nH]c(=O)n2C,31.2% (inactive)
20,CCOC(=O)c1cc2c(=O)n3ccccc3nc2n(CCCOC)c1=NC(=O)C(C)Oc1ccccc1 (stereo not drawn),-1.73% (inactive)

row,SMILES,"activity change, negative = inhibition"
1,CCCS(=O)(=O)N1CCN=C1SCc1cccc(F)c1,-70.6% (active)
2,CC(=O)c1ccc(NC(=O)COc2ccccc2-c2nc(-c3ccccc3)no2)cc1,13.9% (inactive)
3,COc1cccc(C2C(C(=O)Nc3ccc(C)cc3C)=C(C)Nc3c(C(=O)Nc4ccccc4)cnn32)c1 (stereo not drawn),-31.3% (inactive)
4,COC(=O)c1ccc(CSc2nnc(NC(C)C)s2)cc1,-2.57% (inactive)
5,CC(C)(C)c1ccc(C(=O)NCC(c2ccco2)S(=O)(=O)c2ccc(F)cc2)cc1 (stereo not drawn),-16.6% (inactive)
6,CC1Oc2ccccc2N(Cc2cccnc2)C1=O (stereo not drawn),49.3% (inactive)
7,Fc1ccc(-c2nn(-c3ccccc3Cl)c3c2cnc2ccccc23)cc1,-6.36% (inactive)
8,O=C(N/N=C/c1ccccc1O)/C(=C/c1ccccc1)CCO,-88.1% (active)
9,Cc1ccc(NC(=O)Nc2sc3nc4n(c(=O)c3c2C)CCC(C)CC4)c(Cl)c1 (stereo not drawn),-0.215% (inactive)
10,COc1cccc(NC(=O)c2nn(C34CC5CC(CC(C5)C3)C4)cc2[N+](=O)[O-])c1,-71.1% (active)
11,CCOC(=O)Cn1c(=O)n(C2CCCCC2)c2nc(-c3cccc(OC)c3)nc(C(N)=O)c21,18.1% (inactive)
12,O=C(CSc1oc(-c2ccccc2)nc1S(=O)(=O)c1ccc(Br)cc1)NC1CCCCC1,14% (inactive)
13,CCOc1ccc(C(=O)NCC(=O)N2CCCCCCC2)cc1OCC,-11.3% (inactive)
14,CCCCN(C)S(=O)(=O)c1ccc(C(=O)Nc2sc3c(c2C(N)=O)CC(C)(C)NC3(C)C)cc1,-1.57% (inactive)
15,Cc1ccc(Cc2cnc(NC(=O)/C(C#N)=C/c3ccc(-c4cccc([N+](=O)[O-])c4)o3)s2)cc1,-61.6% (active)
16,Cc1ccc(Cl)cc1N1CCN(C(=O)c2cccn3c(=O)c4cc(Cl)ccc4nc23)CC1,-4.38% (inactive)
17,C=Cc1ccc(C(=O)N2CCCC(CCC(=O)N3CCN(c4ccccn4)CC3)C2)cc1 (stereo not drawn),-64.7% (active)
18,O=C1CC(c2nnc(Cc3ccc(Cl)cc3)o2)CN1c1ccccc1 (stereo not drawn),-4.62% (inactive)
19,COc1ccc(S(=O)(=O)N2CCN(CC(=O)N3CCOCC3)CC2)cc1OC,4.11% (inactive)
20,CNC(=O)c1ccc(-c2nc(CN3CCc4ccccc43)c(C)o2)cc1,18.4% (inactive)

row,SMILES,"activity change, negative = inhibition"
1,Cc1ccc(Cn2c(=O)n(Cc3nc(-c4ccccc4)no3)c(=O)c3cc4c(cc32)OCO4)cc1,-3.37% (inactive)
2,CCOC(=O)c1cc2c(=O)n3ccccc3nc2n(CC(C)C)c1=NC(=O)c1c(-c2c(F)cccc2Cl)noc1C,-12.3% (inactive) and -65.2% (active)
3,O=C(/C=C/Sc1ncn[nH]1)c1ccc(Cl)cc1,-76.4% (active)
4,CC(=O)c1sc(N2C(=O)c3oc4ccccc4c(=O)c3C2c2ccc(C)cc2)nc1C (stereo not drawn),24.4% (inactive)
5,O=[N+]([O-])c1ccc(N2CCN(c3ccc(F)cc3)CC2)cn1,-16.4% (inactive)
6,C=Cn1cc[n+](CC(=O)c2ccc(OC)c(OC)c2)c1,-10.4% (inactive)
7,CCOc1ccc2nc(N3CCC(C(=O)Nc4cc(C)ccc4C)CC3)sc2c1,20% (inactive)
8,Cc1cc(C)c(NC(=O)CSc2nc3nccnc3c(=O)n2CCc2c[nH]c3ccccc23)c(C)c1,-19.7% (inactive)
9,COc1cccc(/C=C2\Sc3ccc(C(=O)NCC4CCCO4)cc3N(C)C2=O)c1 (stereo not drawn),-14.4% (inactive)
10,O=C(NCCS(=O)(=O)NCc1ccc(F)cc1)c1ccccc1,-9.67% (inactive)
11,Cc1ccc(-c2nc(SCc3ccc(Br)cc3)n3[nH]c(=O)cc3n2)cc1,81.8% (inactive)
12,CN(C)Cc1c(O)ccc2c(=O)c(-c3ccccc3Cl)coc12,14.6% (inactive)
13,CC(C)CCN(C(=O)c1csnn1)C(C(=O)NC1CCCC1)c1ccccc1 (stereo not drawn),19.1% (inactive)
14,O=C(CCn1c(=O)c2sccc2n(Cc2ccc(F)cc2)c1=O)NCc1ccc2c(c1)OCO2,14.2% (inactive)
15,OC[C@@H]1CN(Cc2cccs2)C[C@H](n2cnc3c(Nc4ccccc4)ncnc32)O1,-28.3% (inactive)
16,CCOC(=O)C1CN(S(=O)(=O)c2ccc(F)cc2)C1,41% (inactive)
17,CSc1nc2ccc(S(=O)(=O)N3CCc4ccccc43)cc2s1,-81.9% (active)
18,Cc1ccc2nsnc2c1S(=O)(=O)N1CCCC1C(=O)O (stereo not drawn),-8.96% (inactive)

# Source: PubChem BioAssay AID1259415 (National Center for Advancing Translational Sciences (NCATS), 2018)
